Measurements as given in PubChem BioAssay AID651812 (National Center for Advancing Translational Sciences (NCATS), 2012).
Out of some 2,100 compounds screened, about 650 (31%) were called active. Another 16% or so got no clear call; they are omitted. The call rests on the fitted dose curve; in most records, active means well fitted inhibition curve with a large enough effect; inconclusive means small, poorly fitted or top-dose-only effect; inactive means flat fitted curve, though single readings scatter. The list shows a part of the results.

Test: qHTS for inhibitors of Vif-A3G interactions: Cherry picks; further: nearly all actives have a fitted effect of over 80% in size
Conditions: HeLa A3G-eYFP + Vif (tagged APOBEC3G with the HIV-1 protein that degrades it), 24 h; Potency: eYFP fluorescence increase; series mostly up to 36.9 µM
Outline: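 HeLa cells stably expressing A3G-eYFP and Vif, cultured overnight then exposed to compounds at several concentrations for 24 hours at 37 C, 5% CO2; cellular yellow fluorescence (488 nm ex, 500-530 nm em) imaged on Acumen, MG132 positive control.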
Potency means the concentration at half of the fitted maximal effect.

Potency, active:
CC(=O)c1cc(NC(=O)c2ccc(Cl)cc2)c(=O)oc1/C=C/N(C)C 11.2 µM
COc1ccc2c(Cl)c(C(=O)N/N=C3\CCCC(=O)C3)sc2c1 17.7 µM
CC[N+](C)(C(=O)O)/C(=C\c1ccccc1)c1ccnc2ccccc12 (configuration not stated) 18.4 µM
CN(C)c1ccc(/C=C/c2cc[n+](C)cc2)cc1 15.8 µM
O=c1[nH]c2ccccc2nc1/C=C(\O)c1cccs1 18.4 µM
Cc1ccc2nc(/C(C#N)=C/c3ccc(-c4cccc(Cl)c4)o3)[nH]c2c1 6.51 µM
Cc1c(Cl)cccc1-c1ccc(/C=C(\C#N)c2nc3ccccc3[nH]2)o1 16.4 µM
CN(C)c1ccc(/C=C2\C(=N)N3N=C(CC(=O)N4CCCCC4)SC3=NC2=O)cc1 18.4 µM
Cc1c(N2C(=O)/C(=C/c3ccc(N(C)C)cc3)N(C)C2=S)c(=O)n(-c2ccccc2)n1C 18.4 µM
COc1ccc(N=Cc2c(O)c3ccccc3n2C(C)=O)cc1 18.4 µM
Nc1c(C(=O)c2ccccc2)sc2nsc(SCCN3CCOCC3)c12 16.4 µM
NN=C1c2ccccc2C(=O)C1C(=O)C(c1ccccc1)c1ccccc1 (configuration not stated) 12.5 µM
COc1ccc2nc3ccccc3nc2c1NC(=O)c1ccc(Br)cc1 14.6 µM
CN(C)c1ccc(C=Cc2nccc3ccccc23)cc1 17.7 µM
CCOc1ccc2nc(N3C(=O)/C(=C/c4ccc(Cl)cc4)NC3=S)sc2c1 11.6 µM
Nc1nc(SCc2ccc(Cl)cc2Cl)nc2nc3c(cc12)CCCC3 23.1 µM
CC(C)(C)OC(=O)NC(Cc1ccccc1)C(=O)N1CCC(C(=O)NCC(=O)Nc2ccc(F)cc2)CC1 (configuration not stated) 18.4 µM
O=[N+]([O-])c1ccc(N/N=C/C=C/c2ccco2)cc1 16.4 µM
CN(C)c1ccc(/C=C/C=C/c2ccnc3ccccc23)cc1 5.8 µM
Cc1ccnc(N/C=C(\C#N)c2nc(-c3cccc(Br)c3)cs2)c1 14 µM
O=[N+]([O-])c1ccc(N2CCN(Cc3ccccc3)CC2)c2c1no[n+]2[O-] 15.8 µM
Cc1ccc(S(=O)c2ccc([N+](=O)[O-])c3nonc23)cc1 (configuration not stated) 20.6 µM
C#CCSc1nc(-c2cccs2)ccc1C#N 8.2 µM

Potency, inactive:
COc1cccc(NC(=O)c2sc3nc(C)c(C(=O)Nc4ccc(C)cc4C)c(-c4ccco4)c3c2N)c1
N#C/C(=C\c1ccccc1[N+](=O)[O-])C(=O)NCc1ccccc1
Cc1ccc(S(=O)(=O)N2CCN(C(=O)CSC(=S)N3CCCC3)CC2)c(C)c1
O=C(Nc1ncccn1)c1ccc([N+](=O)[O-])o1
O=C(c1cc(-c2ccncc2)nc2ccccc12)N1CCN(c2ccccn2)CC1
COc1ccc(S(=O)(=O)N2CCCOC2CNC(=O)C(=O)NCCc2ccco2)cc1C (configuration not stated)
COc1ccccc1-c1c(C#N)c(N)nc2c1CCc1ccccc1-2
CCN1CCc2c(sc(-n3cccc3)c2C(C)NC(=O)Nc2ccc(C(=O)OC)cc2)C1 (configuration not stated)
COc1cc(-c2cnc3c(NC(C)=O)cc(-c4ccccc4CN(C)C)cn23)cc(OC)c1OC
CCCC(=O)NC(c1ccc(OC)cc1)c1ccc2cccnc2c1O (configuration not stated)
CCOC(=O)c1c(C)oc2ccc(N(C(=O)c3ccncc3)S(=O)(=O)c3ccc(Br)cc3)cc12
O=C(CCCCn1c(=O)c2ccccc2n(Cc2ccc(F)cc2)c1=O)NCc1ccco1
CC(/C=N/NC(=O)c1cc(-c2ccc(C)s2)[nH]n1)=C\c1ccccc1
Cc1nc(SCC(=O)c2ccccc2)c(C#N)c(-c2ccco2)c1C(=O)NCc1ccco1
CC(C)COc1ccc(C(=O)N/C(=C/c2cccc([N+](=O)[O-])c2)C(=O)O)cc1
COc1cc(-c2cc(NC=O)c3ncc(-c4ccc(C(C)=O)cc4)n3c2)cc(OC)c1OC
Cc1cccc(N2CCN(C(=O)c3cccc(N4CCCC4=O)c3)C(C)C2)c1 (configuration not stated)
Cc1ccc(C(=O)Nc2sc(Cc3ccc4c(c3)OCO4)c(C)c2C(N)=O)cc1
CC(=O)c1cccc(NC(=S)N2c3ccccc3CC2C)c1 (configuration not stated)
Fc1cccc(Cc2c(-c3ccco3)nc3ccc(Br)cn23)c1
CCOc1ccccc1Oc1nc(C)nc2c1oc1ccccc12
Cc1cccc(NC(=O)/C(C#N)=C/c2cn(CC(=O)NCc3ccco3)c3ccccc23)c1C
O=C(c1ccccc1)c1c2c(cc3sc4ccccc4[n+]13)-c1cccc3cccc-2c13
N#Cc1c(C(F)(F)F)cc(-c2cccs2)nc1SCC(=O)Nc1cccc(Cl)c1
CC(=O)c1cccc(-c2ccnc3c2CC(C(=O)NCC2CC2)O3)c1 (configuration not stated)
Cc1ccccc1OCC(=O)NNC(=O)Nc1ccc(Cl)cc1
CC(C)n1cc(/C=C2\NC(=O)N(c3cccc(Cl)c3)C2=O)c2ccccc21
COc1ccccc1C(=O)N1CCN(c2cccc(Cl)c2)CC1
COc1cccc(/C=N/NC(=O)c2cc3c(OC)c(OC)ccc3[nH]2)c1OC
CCn1c(SCC(=O)Nc2cccc(O)c2)nc2c1c(=O)n(C)c(=O)n2C
COc1cc(C(=O)Nc2ccc(C)cc2)c2ccccc2n1
Cc1cc(/C=N/NC(=O)c2cc3ccccc3o2)c(C)n1C
COc1ccccc1-c1nnc2sc(-c3cc4ccccc4o3)nn12
Cc1c(C(=O)Nc2cccnc2)oc2ccc(Br)cc12
CCOC(=O)Nc1ccc2nc(-c3cscn3)[nH]c2c1
CC1(C(=O)NCc2cccs2)Cc2c(-c3ccc(C(N)=O)cc3)ccnc2O1 (configuration not stated)
O=C(O)CSc1cc(NS(=O)(=O)c2cccc([N+](=O)[O-])c2)c2ccccc2c1O
COc1ccc(/C=C2/CSC/C(=C/c3ccc(OC)c(OC)c3)C2=O)cc1OC
CCN(Cc1ccccc1)c1ccc(/C=C(\C#N)c2ccccn2)cc1
C=CCOc1ccc2nc(NC(=O)OC)[nH]c2c1
COc1cc(C=C2CCCC(=Cc3ccc(OCC4CO4)c(OC)c3)C2=O)ccc1OCC1CO1 (configuration not stated)
COc1ccc(-c2cc(C(=O)N/N=C/c3sccc3C)c3ccccc3n2)c(OC)c1
CC1=CC(C)(C)NC(=S)N1c1ccc2ccccc2c1
O=C(Nc1cc(Cl)cc2c1-c1ccc(Cl)cc1C2O)C(Cl)Cl (configuration not stated)
